SMN2 splice enh: enhancers of SMN2 splice variant expression; AID 1458; Potency, µM (top dose mostly 46.1 µM), for inactives: at the highest dose activity change, positive = activation, usual class: activators; HEK293 SMN2-luciferase splicing reporter, luminescence, 30-36 h; 210,000 compounds, 2.8% hits; note: % of control where 0% means no effect; nearly all actives have a fitted effect of over 55% in size
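HEK293 cells carry an SMN2 minigene-luciferase reporter in which exon 7 inclusion puts luciferase in frame. Cells were seeded at 2000 cells/well, attached for 10-12 hours, then exposed to compounds for 30-36 hours at 37C before ONE-Glo luminescence.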
KinaseGlo FLuc: Kinase-Glo luciferase inhibition (counter-screen). Q27757. Potency, µM (highest dose often 38.3 µM), for the others: at the highest dose activity change, negative = inhibition, usual class: inhibitors. 200,000 compounds, 0.28% hits. Kinase-Glo luciferase, ATP luminescence, 8 min; note: % is set by controls: 0 for no effect and ±100 for the full control effect; nearly all actives have a fitted effect of over 60% in size
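Substrate mix (final 50 mM imidazole pH 7.2, 50 mM KCl, 7 mM MgCl2, 10 uM ATP, 0.01% Tween 20, 0.05% BSA) plus pin-tool compound, then Kinase-Glo detection mix; 8 min ambient, luminescence read.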
Rab9 promoter act: activators of Rab9 promoter; Huh7 Rab9 promoter-luciferase reporter, luminescence, 24 h; Potency, µM (doses to about 9.22 µM), for inactives: at the top dose activation, negative = inhibition, actives largely listed as activators; 320,000 compounds, 2.8% hits; AID 485297; note: % of control where 0% means no effect; nearly all actives have a fitted effect of over 60% in size
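Cell-based reporter: Huh7 stable for Rab9 promoter-driven luciferase, plated in reduced-serum medium with 10% FBS at 1500 cells/well, compound-treated 24 h at 37 °C, luminescence read after 10 min reagent.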
NPC1 promoter act: activates the NPC1 promoter; Huh7 NPC1 promoter luciferase reporter, 24 h; Potency, µM (highest dose often 9.22 µM), for the others: top-dose activation, hits mostly activators; 320,000 compounds, 2.4% hits; note: % of control where 0% means no effect; nearly all actives have a fitted effect of over 60% in size
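Quantitative HTS used a cell-based reporter: Huh7 cells stably bearing the NPC1 promoter upstream of luciferase were treated with compounds for 24 h, and promoter activation was read as luminescence.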
ELG1 genotox: genotoxicity induction in ELG1-luciferase HEK293T cells; 330,000 compounds, 1.3% hits; Potency, µM (series often up to 46 µM), without a hit: at the highest dose activity change, positive = activation, hits mostly activators; HEK293T ELG1-luciferase reporter, luminescence, 16 h; note: % of control where 0% means no effect; nearly all actives have a fitted effect of over 60% in size
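Step 1: seed 2,000 HEK293T ELG1-luciferase cells per well. Step 2: add compound or DMSO, incubate 16 hr at 37 °C. Step 3: ONE-Glo, 30 min at room temperature, read luminescence.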
FLuc modulator: inhibits or activates purified firefly luciferase, miR-21 counter-screen | P08659 | purified FLuc, Km substrates, luminescence inhibition | 360,000 compounds, 6.9% hits | Potency, µM (titrated, usually from 57.5 µM), for the others: at the top dose activity change, negative = inhibition, usual class: inhibitors;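 note: plate controls were vehicle for no effect and reference inhibitor for full effect; nearly all actives have a fitted effect of over 55% in size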
Target sequence (P08659 whole entry, looked up): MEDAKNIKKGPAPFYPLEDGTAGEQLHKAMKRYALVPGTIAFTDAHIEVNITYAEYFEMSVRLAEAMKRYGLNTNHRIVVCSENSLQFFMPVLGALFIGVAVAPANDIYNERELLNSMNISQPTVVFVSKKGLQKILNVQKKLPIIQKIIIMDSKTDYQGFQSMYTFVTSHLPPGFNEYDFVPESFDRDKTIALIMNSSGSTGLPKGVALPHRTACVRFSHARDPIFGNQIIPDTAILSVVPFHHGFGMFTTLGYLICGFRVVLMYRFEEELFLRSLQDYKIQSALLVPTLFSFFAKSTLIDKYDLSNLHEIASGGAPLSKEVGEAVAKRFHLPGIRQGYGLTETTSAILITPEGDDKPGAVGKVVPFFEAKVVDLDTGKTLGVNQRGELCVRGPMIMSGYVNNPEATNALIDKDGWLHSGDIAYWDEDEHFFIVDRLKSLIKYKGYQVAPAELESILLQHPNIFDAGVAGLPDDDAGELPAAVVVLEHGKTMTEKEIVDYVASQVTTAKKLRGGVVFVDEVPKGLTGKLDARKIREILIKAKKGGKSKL
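Purified P. pyralis luciferase, 10 nM final, with Km-level 10 uM D-luciferin and 10 uM ATP in 50 mM Tris acetate pH 7.5, 10 mM Mg acetate, 0.01% Tween-20, 0.05% BSA; 6-point qHTS titration about 60 µM downward; luminescence read.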
Starred values were filed as active, the others as inactive; ? = inconclusive; / = no result given; [ ] = remark or other dose. Only some compounds are listed: those with a hit (about 7.4% of all), similar ones and a draw of the others. Calls come from the whole dose curve; as a rule, active = well fitted curve in the direction sought with a large enough effect; inconclusive = small, poorly fitted or top-dose-only effect, or another doubt; inactive = no such curve, though single readings can be large; an effect the other way counts as inactive or inconclusive. Potency is the fitted concentration of half-maximal effect.

SMILES | SMN2 splice enh | KinaseGlo FLuc | Rab9 promoter act | NPC1 promoter act | ELG1 genotox | FLuc modulator
CCn1c(SCC(=O)Nc2ccc3c(c2)OCCO3)nnc1-c1cccnc1 | / | / | 16% | 3% | 2% | 24µM*
O=C(CSc1nnc(NC(=O)c2ccco2)s1)Nc1ccc(F)cc1F | / | / | 17% | 1% | 2% | ?
Clc1ccc(C2=NN(c3ccccc3)C(c3ccco3)C2)cc1 (stereo not given) | / | / | -5% | 8% | -1% | ?
O=C(C[n+]1cc(-c2ccc(F)cc2)n2c1CCC2)c1cccs1 | / | / | 2.5µM* | 3.2µM* | ? | 2.4µM*
CC1CCCN(c2ncnc3c2cnn3-c2ccc(Cl)cc2)C1 (stereo not given) | / | / | -29% | -38% | 1% | 0.095µM*
CN1CCN(C(=O)c2ccc3c(c2)NC(=O)/C(=C/c2ccccc2)S3)CC1 | / | / | -3% | -17% | 3%[9.26 µM] | -5%
O=C(O)CSc1ccc([N+](=O)[O-])cc1[N+](=O)[O-] | -11%[9.22 µM] | 1%[7.66 µM] | / | / | / | /
CC1CCN(S(=O)(=O)c2ccc3c(c2)CCC(=O)N3CC(=O)Nc2cccc(C#N)c2)CC1 | / | / | -5% | 8% | / | -2%
c1ccc(C2CCCN(Cc3nc(CC4CC4)no3)CC2)cc1 (stereo not given) | 5% | -2% | 24% | 11% | 12% | 24µM*
Cc1ccc(-c2cc(C(=O)NC3CCCC3)no2)cc1 | / | / | 2µM* | 0.56µM* | ? | 2.1µM*
O=C(CSc1ccccn1)Nc1ccc2c(c1)oc1ccccc12 | 18µM* | 1% | 29% | 24% | 15% | 13µM*
NC(=O)C[C@@H](N)c1nn[nH]n1 | -7%[9.22 µM] | -3%[7.66 µM] | / | / | / | /
COC(=O)c1cccc(NC(=O)c2ccc3c(c2)C(=O)N(C(C)(C)C)C3=O)c1 | / | / | ? | ? | 2% | 2.7µM*
Cc1ccc(NC(=O)Cn2c(=O)n(Cc3nc(-c4ccccc4)no3)c(=O)c3cc4c(cc32)OCO4)cc1C | / | / | / | / | / | 0%
CCN(C(=O)c1cc2c(Cl)nc3ccc(C)cc3c2s1)c1cc(OC)ccc1OC | -22% | / | / | / | / | 1%
CC(/C=N/NC(=O)c1nn(C)c(C)c1Br)=C\c1ccccc1 | / | 10% | 3.5µM* | ? | ? | 1.9µM*
CCOC(=O)CSc1nc2cc3c(cc2c(=O)n1CCCC(=O)NCc1ccc2c(c1)OCO2)OCO3 | / | / | / | / | / | 5%
O=[N+]([O-])c1ccc(O)c(/C=N/n2cnc3ccccc32)c1 | -48% | 2% | -3% | 6% | -10% | 27µM*
NC(=O)c1ccsc1NC(=O)COC(=O)c1cc(Cl)ccc1O | / | / | -3% | -3% | 0% | 4.3µM*
Cc1ccc(-c2cn(-c3cccc(Cl)c3)c(S(=O)(=O)CC(=O)Nc3cccc(C)c3)n2)cc1 | 16µM* | / | / | / | / | -13%
Cc1nnc(SCc2nc(-c3ccc(Cl)cc3)no2)n1-c1ccc(F)cc1 | 11% | / | / | / | / | -10%
Cc1ccccc1-c1nc2scc(CCNS(=O)(=O)c3ccccc3)n2n1 | / | / | / | / | / | -12%
COc1ccc(CNC(=O)Cn2c(=O)nc(-c3ccccc3F)c3cc(Cl)ccc32)cc1OC | / | / | / | / | / | -11%
O=C(CCCCl)NC(=S)Nc1ccc(CN2CCOCC2)cc1 | / | / | 6% | -4% | 6% | 6%
O=C(Oc1ccc(N2C(=O)CCC2=O)cc1)c1ccccc1Cl | 0% | -7% | 0% | -5% | -5% | 24µM*
SMILES | SMN2 splice enh | KinaseGlo FLuc | Rab9 promoter act | NPC1 promoter act | ELG1 genotox | FLuc modulator
Cc1occc1C(=O)Nc1sc2c(c1C(N)=O)CCCCC2 | ? | -1% | ? | ? | 10µM* | 2.7µM*
O=C(N/N=C/c1cccnc1)c1cc2ccccc2o1 | -13% | 2% | -3% | 6% | 3% | ?
CCOc1ccc(CCNC(=O)c2ccc3c(c2)c(C)c(C)n3C)cc1 | / | / | / | / | / | -13%
Fc1ccccc1/C=N/Nc1nc(-c2ccccn2)nc2ccccc12 | / | / | -28% | -24% | 9% | 9.5µM*
O=C1C(=O)N(Cc2ccc(Cl)c(Cl)c2)c2ccccc21 | / | -2% | / | / | / | /
CCc1ccc2c(c1)c1nc(C)sc1n2CC(=O)OC | -13% | -5% | -2% | 1% | -4% | 12µM*
COc1ccc(CCNC(=O)C2CC(c3ccccc3[N+](=O)[O-])=NO2)cc1 (stereo not given) | 27% | 1% | ? | ? | 21% | 19µM*
CCOC(=O)c1cn2nc(Oc3ccccc3)ccc2n1 | / | / | 2.8µM* | 2.2µM* | ? | 15µM*
CCc1ccc(C(=O)c2cn(CC(=O)Nc3ccc(OC)c(OC)c3)c3ccc(C)cc3c2=O)cc1 | 11% | / | / | / | / | -6%
COc1ccc(C(=O)c2ccsc2N)cc1 | / | / | ? | 3.5µM* | ? | 17µM*
COc1ccc(/C=C/C(=O)CC(=O)/C=C/c2cccc(O)c2OC)cc1O | 21% | / | / | / | / | /
CCCCCC(=O)NNC(=O)Nc1ccccc1 | 12% | 1% | 3% | -1% | -2% | 0%
CN(C)c1ccc(/C=N/NC(=O)c2ccc(CN3CCOCC3)cc2)cc1Br | -38% | -3% | -1% | -13% | -5% | 19µM*
COc1ccc(/C(C)=N/Nc2nc(C)c(C(C)=O)s2)cc1 | / | / | -1% | -2% | 3% | ?
CN=C1S/C(=C\c2cn(CC(=O)OC)c3ccccc23)C(=O)N1C | 16% | -1% | 3% | 11% | 10% | 17µM*
CCOc1cccc2sc(NC(=O)c3ccc(Br)s3)nc12 | -21% | -1% | 16% | 19% | -1% | 2.7µM*
COc1ccc(-c2noc(-c3ccccc3NC(=O)c3cc(OC)c(OC)c(OC)c3)n2)cc1 | / | / | / | / | / | 0%
Cc1ccc2cccc(NC(=O)c3ccc(-c4cc(Cl)ccc4Cl)o3)c2n1 | 5% | / | / | / | / | -1%
COc1ccc(Cl)cc1NC(=O)CSc1nc(=O)[nH]c2c1CCC2 | / | / | / | / | / | -12%
O=C(CSc1nc(-c2ccccc2)no1)N1CCN(c2ccccc2F)CC1 | / | / | / | / | / | -17%
COc1ccc(/C=C/C(=O)c2ccccn2)cc1 | 8% | 4µM* | 0.89µM* | 4µM* | ? | 0.38µM*
COc1ccc(C/C(C)=N/NC(=S)Nc2ccccc2F)cc1 | -56% | -9% | 2.5µM* | 3.2µM* | 8.2µM* | 15µM*
CCc1cccc2c(-c3ccc(F)cc3)nc(SCC(=O)Nc3ccccc3)nc12 | 15% | / | / | / | / | -6%
C=CCn1c(O)c(N=NC(=O)c2ccc3c(c2)OCO3)c2ccccc21 | -8% | -4% | ? | ? | 5% | 3µM*
CCOc1ccccc1CN1CCc2nc(Nc3ccc4c(c3)OCCO4)ncc2C1 | / | / | / | / | / | -19%
O=C(NCCc1csc(-c2cccnc2)n1)c1cccc(C(F)(F)F)c1 | / | / | / | / | / | -9%

Compound activity deposited in PubChem BioAssay by National Center for Advancing Translational Sciences (NCATS).
